# Results published in PubChem BioAssay (NCATS).
# Several values for one entry are separate records, joined by “and”; a condition that tells them apart may be missing. Equal values may be shown once. Inconclusive results are not listed. Unmarked numbers belong to inactive results. Calls come from the whole dose curve; as a rule, active = well fitted inhibition curve with a large enough effect in the signal ratio, with a control signal flat (not every such curve was filed as active); inconclusive = small, poorly fitted or top-dose-only effect, or effect the other way, or a change in a side signal; inactive = no such curve, though single readings can be large or run the other way; the % refers to the signal ratio.
# Target: Retinoic acid receptor RXR-alpha (Homo sapiens) (UniProt P19793)
# Assay: qHTS assay for small molecule antagonists of retinoid X receptor alpha signaling (AID 588546)
# Settings: HEK293T RXRa-UAS-bla, beta-lactamase ratio, antagonist mode
# Text: NIH Chemical Genomics Center [NCGC] U.S. Environmental Protection Agency [EPA] National Institutes of Environmental Health Sciences [NIEHS] National Toxicology Program [NTP] NCGC Assay Overview The Retinoid X receptor (RXR), a nuclear hormone receptor is expressed in liver, spleen, placenta, epidermis, central nervous system. These receptors are able to form homo and heterodimers with other nuclear receptors and due to this heterodimerizing ability, RXR functions as master regulators producing diverse physiological effects. Three subtypes of RXR exist; alpha, beta and gamma. Retinoid X receptor alpha (RXR-alpha) has potential roles in metabolic signaling pathways, skin alopecia, dermal cysts, cardiac development, insulin sensitization etc. Therefore screening environmental chemicals on RXR-alpha signaling can be used for the studies focused on such therapeutic applications.
# NCGC Assay Protocol Summary Using a beta-lactamase reporter-gene under control of Retinoid X receptor--alpha (RXR-alpha) response element, a cell-based assay [GeneBLAzer (RXR-alpha -UAS-bla assay developed by Invitrogen] was used to measure RXR-alpha ligands signaling. GeneBLAzer RXR-alpha -UAS-bla HEK293T cells were used with assay medium containing 2% charcoal-stripped FBS. The assay was performed in clear bottom black Greiner 1536-well plates. Library compounds were measured for their ability to inhibit the reporter gene activity. Compounds were screened in a titration series in 1536-well format. The fluorescence intensity (405 nm excitation, 460/530 nm emission) was measured using an EnVision plate reader. Data was normalized relative to 9-cis-retinoic acid control (500 nM, 100%), and DMSO only wells (basal, 0%). Concentration-response titration points for each compound were fitted to the Hill equation yielding concentrations of half-maximal inhibition (IC50) and maximal response (efficacy) values. qHTS protocol for RXR-alpha beta-lactamase assay in antagonist mode [Step] [Parameter] [Value] [Description] 1. Reagent; 5 uL; 2500 cells/well 2. Incubation; 37 C for 4 hrs 3. Compounds; 23 nL; 0.59 nM to 92 uM 4. Controls (DMSO); 23 nL 5. Agonist (Stimulator); 1uL; 9-cis-retinoic acid at 500 nM and 100 nM final concentrations 6. Incubation; 37 C for 18 hrs 7. Detection reagent; 1 uL of CCF4-dye 8. Incubation; RT for 2 hrs 9. Detection; Fluorescence; Envision plate reader
# % is set by controls: 0 for no effect and ±100 for the full control effect.
# Retinoic acid receptor RXR-alpha (Homo sapiens), sequence (P19793 whole entry, looked up): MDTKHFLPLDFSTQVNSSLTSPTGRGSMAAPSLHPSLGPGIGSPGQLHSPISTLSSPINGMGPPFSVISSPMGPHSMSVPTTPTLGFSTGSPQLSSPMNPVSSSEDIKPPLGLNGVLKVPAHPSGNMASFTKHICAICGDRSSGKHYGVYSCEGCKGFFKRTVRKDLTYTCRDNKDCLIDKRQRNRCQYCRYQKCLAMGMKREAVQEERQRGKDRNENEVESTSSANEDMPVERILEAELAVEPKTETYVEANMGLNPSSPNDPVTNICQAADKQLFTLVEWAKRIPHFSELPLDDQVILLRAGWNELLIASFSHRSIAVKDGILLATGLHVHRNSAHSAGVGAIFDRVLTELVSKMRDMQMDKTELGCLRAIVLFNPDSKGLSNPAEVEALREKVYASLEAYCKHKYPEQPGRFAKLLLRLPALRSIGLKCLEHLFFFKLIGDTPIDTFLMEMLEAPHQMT
row,SMILES,max response
1,[O-][Cl+]O,22.2%
2,C=CCOCC1CO1 (stereo not given),9.76%
3,Cc1ccc(N)cc1N,9.25% and -0.891%
4,O=[N+]([O-])c1ccccc1O,-20.2%
5,CC(C)(C)C(O)(CCc1ccc(Cl)cc1)Cn1cncn1 (stereo not given),-23.2% and -32.6%
6,Oc1ccc(Cl)c(Cl)c1,-1%
7,CCCCOC(C)=O,10.8%
8,Cc1ccc(N)c(C)c1,-1.52%
9,OCC(Cl)CCl (stereo not given),-4.6%
10,O=[N+]([O-])c1ccc(Cl)c(Cl)c1Cl,7.17%
11,N#CCBr,-1.67%
12,CCCCC(=O)Cl,-9.41%
13,CC(C)(OOC(C)(C)c1ccccc1)c1ccccc1,4.95%
14,CCOC(=O)C1OC1(C)c1ccccc1 (stereo not given),-0.211%
15,CCOC(=O)CBr,-3.36%
16,Oc1c(Cl)c(Cl)cc(Cl)c1Cl,-10.3%
17,CCN(N=O)C(N)=O,-5.46%
18,ClCC(Br)CBr (stereo not given),13.4%
19,ClCCCCl,9.28%
20,O=C(Cl)c1ccccc1F,13.4%

row,SMILES,max response
1,CN(C)C(=O)Nc1cccc(C(F)(F)F)c1,1.67% and -16%
2,NNC(N)=S,9.82%
3,Cc1ccc2c(c1N)C(=O)c1ccccc1C2=O,9.57% and -23.7%
4,CCCCCc1cc(O)cc(O)c1,-16.8%
5,O=C(O)C(Cl)Br (stereo not given),0.341%
6,C1CC2OC2CC1C1CO1 (stereo not given),10.1% and -3.3%
7,O=[N+]([O-])c1ccc(Cl)cc1,5.21% and -2.59%
8,CCCC[N+](=O)[O-],-6.25%
9,ClCC(Cl)Cl,7.8%
10,ClCCOCOCCCl,-0.285%
11,Nc1c(Cl)cc([N+](=O)[O-])cc1Cl,5.54% and -6.63%
12,CC(C)(Cl)Cl,3.57%
13,CN(C)c1ccccc1,5.23%
14,Nc1ccc(Cc2ccc(N)cc2)cc1,-0.525% and -18.2%
15,CCCCCCCCCCCCCl,-4.83%
16,O=P(OCCCl)(OCCCl)OCCCl,7.26%
17,CCN(CC)CCO,35.6%
18,ClC(Br)Br,0.0478%
19,Cc1cc(C)cc(OP(=O)(Oc2cc(C)cc(C)c2)Oc2cc(C)cc(C)c2)c1,28.5%
20,O=c1ccc(=O)[nH][nH]1,-4.77% and 2.87%
